Assay outcomes from PubChem.
ELG1 genotoxic = induces genotoxicity in HEK293T cells with luciferase-tagged ELG1. Potency, µM (doses to about 46 µM), usual class: activators. HEK293T ELG1-luciferase reporter, luminescence, 16 h. actives 1.3% (n = 330,000); also: nearly all actives have a fitted effect of over 60% in size
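Cells (2,000/well) expressing the ELG1-luciferase fusion are dosed by pin tool and kept 16 hr at 37 °C, 5% CO2. Signal comes from ONE-Glo luciferase reagent after 30 min at room temperature.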
FLuc counter = firefly luciferase modulation, counter-screen for miR-21 project; actives 6.9% (n = 360,000); purified FLuc, Km substrates, luminescence inhibition; AID 588342; Potency, µM (doses to about 57.5 µM), most hits filed as inhibitors; also: nearly all actives have a fitted effect of over 55% in size
Target sequence (P08659 whole entry, looked up): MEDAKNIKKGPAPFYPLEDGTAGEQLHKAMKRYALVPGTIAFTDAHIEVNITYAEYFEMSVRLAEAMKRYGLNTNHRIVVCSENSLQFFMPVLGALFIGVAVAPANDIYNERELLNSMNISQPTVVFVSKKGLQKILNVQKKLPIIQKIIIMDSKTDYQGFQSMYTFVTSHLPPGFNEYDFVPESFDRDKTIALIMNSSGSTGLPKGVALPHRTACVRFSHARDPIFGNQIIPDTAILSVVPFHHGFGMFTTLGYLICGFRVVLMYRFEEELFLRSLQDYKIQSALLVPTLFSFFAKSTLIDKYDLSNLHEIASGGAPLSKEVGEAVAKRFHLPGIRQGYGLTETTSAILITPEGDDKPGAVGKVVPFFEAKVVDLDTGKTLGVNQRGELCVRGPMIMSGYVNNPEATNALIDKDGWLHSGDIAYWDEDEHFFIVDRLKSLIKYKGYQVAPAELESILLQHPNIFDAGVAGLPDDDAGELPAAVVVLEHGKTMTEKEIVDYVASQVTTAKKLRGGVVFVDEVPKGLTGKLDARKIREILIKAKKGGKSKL
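Biochemical qHTS of compounds, final roughly 60 µM downward over six points, against 10 nM purified firefly luciferase using Km concentrations of substrates (10 uM D-luciferin, 10 uM ATP) in Tris acetate pH 7.5 buffer; luminescence output.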
SMN2 splice enh = enhancers of SMN2 splice variant expression | HEK293 SMN2-luciferase splicing reporter, luminescence, 30-36 h | Potency, µM (doses to about 46.1 µM), actives largely listed as activators | actives 2.8% (n = 210,000) | AID 1458; also: nearly all actives have a fitted effect of over 55% in size
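HEK293 cells carry an SMN2 […]–luciferase reporter in which exon 7 inclusion puts luciferase in frame. Cells were plated 10-12 h before compound addition, then incubated 30-36 h at 37C. ONE-Glo luminescence was read; sodium butyrate at 4.5 mM final served as control.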
NPC1 prom act = NPC1 promoter activation. actives 2.4% (n = 320,000). Huh7 NPC1 promoter luciferase reporter, 24 h. Potency, µM (series often up to 9.22 µM), usual class: activators. AID 485313; also: nearly all actives have a fitted effect of over 60% in size
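Huh7 reporter cells (NPC1 promoter driving luciferase) are dosed with compound for 24 h at 37 °C, 5% CO2; luciferase detection reagent is then added and luminescence measured after 10 min at ambient temperature.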
Rab9 promoter act = activates the Rab9 promoter | actives 2.8% (n = 320,000) | Potency, µM (top dose mostly 9.22 µM), actives largely listed as activators | Huh7 Rab9 promoter-luciferase reporter, luminescence, 24 h; also: nearly all actives have a fitted effect of over 60% in size
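Measured in stably transfected Huh7 cells bearing a Rab9 promoter–luciferase construct: 24 h compound treatment at 37 °C, followed by luminescence detection.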
Hits are given with their value; – = inactive; ? = inconclusive; · = not tested or not shown; ! = not active in a repeat. Compounds with a hit are over-represented: about 7.4% of the library has one in this group of screens. Calls follow the shape of the dose curve; as a rule, active = well fitted curve in the direction sought with a large enough effect; inconclusive = small, poorly fitted or top-dose-only effect, or another doubt; inactive = no such curve, though single readings can be large; an effect the other way counts as inactive or inconclusive.

SMILES | ELG1 genotoxic | FLuc counter | SMN2 splice enh | NPC1 prom act | Rab9 promoter act
CCOc1ccc(OCC)c(NS(=O)(=O)c2cc(-c3onc(C)c3C)ccc2OC)c1 | · | – | · | · | ·
O=C(NC(=S)Nc1ccc2c(c1)OCCO2)c1ccccc1F | ? | 5.4µM | ? | 2.5µM | 1.3µM
O=C1/C(=C/c2ccc(F)cc2)CCC1C1CCCC1 (stereo not drawn) | ? | 0.67µM | – | ? | –
COc1ccc(-c2cc(C(=O)NC(Cc3cc4ccccc4[nH]3)C(=O)O)c(C)o2)cc1OC (stereo not drawn) | – | ? | · | – | ?
CCOC(=O)c1cccc(NC(=O)C2CCCN(c3nnc(C)c4c(C)n(-c5ccccc5)nc34)C2)c1 (stereo not drawn) | · | – | · | · | ·
NC(=O)c1ccccc1NC(=O)COc1ccc(Cl)cc1 | ? | 17µM | · | 3.2µM | ?
O=C(CSc1nc(=O)[nH]c2c1CCCC2)NCc1ccccc1Cl | · | – | · | · | ·
COc1cccc(NC(=O)Cn2c(CCC(=O)O)ccc2-c2ccc(C)cc2)c1 | – | ? | – | – | –
Cc1sc2ncnc(N=Nc3c(O)[nH]c4ccccc34)c2c1C | – | 0.85µM | – | – | ?
Clc1ccc(-c2noc(CN3CCN(c4ccccc4)CC3)n2)cc1 | – | – | – | – | –
COC(=O)c1ccc(/C=C/C(=O)OCC(=O)Nc2cc(C)on2)cc1 | – | · | · | · | ·
CC(C)Oc1cccc(C(=O)N/N=C/c2ccoc2)c1 | ? | 11µM | · | – | –
CCN1CCN(C(=O)c2cc(-c3ccc(Cl)s3)nc3ccccc23)CC1 | – | 19µM | · | – | –
CCCn1c(SCC(=O)NCc2ccc3c(c2)OCO3)n[nH]c1=O | – | – | · | – | –
CCCOc1ccccc1NC(=O)Nc1ccccc1Cl | – | – | – | 3.5µM | 2.8µM
O=C1N=c2ccccc2=C1c1sc(Nc2ccc(O)cc2)nc1O | – | ? | – | – | –
O=C(Nc1ccc(-c2nc3ccc(NC(=O)c4cccs4)cc3[nH]2)cc1)c1cccs1 | 13µM | – | 10µM | – | –
O=C(NC(=S)Nc1ccccc1Br)C1CCCC1 | ? | 19µM | · | ? | –
CCn1c(Cc2ccccc2)nnc1SCC(=O)Nc1nnc(-c2ccccc2)s1 | – | ? | 0.11µM | – | –
COc1ccc(-c2nnn(CC(=O)N(Cc3ccco3)C(C(=O)NCC3CCCO3)c3ccco3)n2)cc1 (stereo not drawn) | – | – | – | – | –
Cc1ccc(S(=O)(=O)c2cn(C)c3cc(N4CCOCC4)c(F)cc3c2=O)cc1 | – | – | · | – | –
Cc1ccccc1NS(=O)(=O)c1nnc(NC(=O)c2ccc(Cl)cc2)s1 | – | 2.4µM! | · | – | –
CSc1cccc(NC(=O)CN(C)S(=O)(=O)c2ccc3c(c2)CCCN3C(C)=O)c1 | · | – | · | · | ·
Cc1ccc(N=Nc2c(N)nn(-c3ccccc3)c2N)cc1 | ? | 6µM | 10µM | ? | ?
CC(C)c1nnc(NC(=O)c2cccc(NC(=O)C(F)(F)F)c2)s1 | ? | 21µM | 14µM | 3.5µM | 1.3µM
SMILES | ELG1 genotoxic | FLuc counter | SMN2 splice enh | NPC1 prom act | Rab9 promoter act
CCOC(=O)c1sc(NC(=O)c2cccs2)cc1C | 2.1µM | 1.2µM | 14µM | 1.4µM | 1.8µM
COc1ccccc1NC(=O)CCn1cnc2ccccc2c1=O | · | – | · | – | –
CC1CN/C(=C\C(=O)c2ccccc2)C(=O)N1 (stereo not drawn) | ? | 12µM | 10µM | 2.8µM | 4µM
CC(C)C(=O)Nc1nc2cc3c(cc2s1)OCO3 | 18µM | 13µM | – | ? | ?
O=C(CSc1ncn[nH]1)Nc1nnc(-c2ccccc2)s1 | ? | 21µM | – | – | ?
O=C(NCCCc1ccccc1)c1nn(-c2ccccc2)nc1CO | · | – | – | · | ·
O=C(NCCc1ccc(F)cc1)Nc1ccc2c(c1)OCO2 | – | ? | · | ? | 2.8µM
O=C(Nc1ccc(F)cc1F)NC1CCN(Cc2c(F)cccc2Cl)CC1 | – | – | · | – | –
O=C(ONc1ccc(N=NC(=O)c2ccccc2O)cc1)c1ccccc1 | 10µM | 8.5µM | · | ? | 4µM
O=C(N/N=C/C(Br)=C/c1ccccc1)c1cnccn1 | ? | 6.01µM | · | – | 3.55µM
CN(C)c1ccc(/C=C/C(=O)c2ccccc2)cc1[N+](=O)[O-] | – | 1.2µM | – | 3.55µM | 2.51µM
COc1ccc(OC)c(C(=O)/C=C/c2cccnc2)c1 | – | – | · | – | –
O=C(NN=C1C2CC3CC(C2)CC1C3)c1ccncc1 | – | – | – | – | –
CC(=O)Nc1ccc(NC(=O)c2cccc3ccccc23)cc1 | – | – | · | – | –
COc1cc(C=O)ccc1OCc1cccc(Br)c1 | ? | 7.57µM | 14.1µM | – | –
C=CCSc1n[nH]c(-c2ccc(OCCCC)cc2)n1 | 18µM | 15µM | ? | ? | ?
Cc1ccc(CCNC(=O)NC(C)(C)C)cc1 | – | ? | 3.55µM | ? | ?
O=C(O)c1cc(-n2c(/C=C\c3ccc(F)cc3)nc3ccccc3c2=O)ccc1Cl | · | 24µM | · | · | ·
Cc1nc2cc(-c3cccc(F)c3)nn2c(C)c1CCC(=O)N1CCN(c2ccccn2)CC1 | – | – | · | – | –
Cc1ccc(NC(=S)N/N=C/c2c(C)nn(-c3ccccc3)c2N2CCCC2)cc1 | – | – | · | – | –
CCc1c(C(=O)Nc2ccc(OC)cc2)[nH]c(C)c1C(C)=O | – | ? | 22µM | – | –
CC1(C)CC(=O)c2sc(NC(=O)C(C)(C)C)nc2C1 | ? | ? | · | ? | 2.8µM
COc1ccc(C(=O)Nc2ccc(C3CC3(Cl)Cl)cc2)cc1 (stereo not drawn) | – | 1.51µM | · | – | ?
CCc1nnc(NC(=O)c2ccc3ccccc3n2)s1 | – | 13µM | 2.8µM | ? | 2.5µM
COc1ccc(-c2cn3cccnc3n2)cc1NC(=O)c1cc(OC)c(OC)c(OC)c1 | – | 21.3µM | – | – | –
SMILES | ELG1 genotoxic | FLuc counter | SMN2 splice enh | NPC1 prom act | Rab9 promoter act
Cc1csc(NC(=O)c2cc3c(s2)CCCC3)n1 | ? | 0.27µM | · | 0.56µM | ?
Nc1ccc(/C=C/c2ccc3ncccc3c2)cc1 | ? | 0.3µM | · | 0.45µM | 0.28µM
O=C(CNC(=O)c1ccc2c(c1)OCCO2)N/N=C/c1ccc(Cl)cc1 | – | ? | – | – | –
CCOC(=O)c1ccc(S(=O)(=O)N2CCN(c3ccccn3)CC2)cc1 | – | – | · | – | –
O=C(Nc1cc(-c2nc3ccccc3s2)ccc1Cl)c1cc2ccccc2o1 | · | ? | – | · | ·
Clc1cccc(-c2ccc3ncnc(NCc4ccc5c(c4)OCO5)c3c2)c1 | · | – | · | – | –
CCCCN(Cc1cc2cc(C)ccc2[nH]c1=O)C(=O)c1cccc(Cl)c1 | · | – | – | · | ·
CN1CCN(c2ccc(NC(=O)c3ccc(Br)o3)cc2)CC1 | 16.4µM | 12µM | · | 1.58µM | ?
O=C(NCCC1=CCCCC1)c1cc2ccccc2oc1=O | ? | 4.78µM | · | – | –
CCC(=O)n1nc(-c2ccc(Cl)cc2)nc1SC | ? | ? | 12.6µM | – | ?
COc1cc(C(=O)NC(=S)Nc2ccc3c(c2)OCO3)cc(OC)c1OC | – | ? | · | – | –
